This passage reports parasite growth results from the supplement of paper PMC4894684.

Structures can show the parent of a compound that is named as a salt. ± gives the standard deviation of the averaged measurements.

This test has as its system Toxoplasma gondii RH (in HFF). In words: parasite growth relative to the screen mean (all compounds = 100%); higher = less inhibition of parasite growth. Particulars: 5 µM; 72 h; oxygen 21 %. In short, it runs like this: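 Confluent human foreskin fibroblasts in 96-well plates received library compounds by pin transfer at 5 µM final, taken from 10 mM DMSO stocks. Within 2 h the cells were infected with RH β-Gal–GFP Toxoplasma at MOI 1:5 and cultured 72 h at 21% O2. A CPRG β-Gal assay read against in-plate standard curves gave parasite number, and growth is stated relative to the screen mean, where all compounds = 100%, averaged across two screens.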
With `O=c1cc(-c2ccc(O)cc2)oc2cc(O)cc(O)c12` [Apigenin], the parasite growth came to 102 ± 21%.
`CCCCCCCC/C=C\CCCCCCCC(N)=O` [Oleamide]: the parasite growth was found to be 74.8 ± 12%.
`N[C@@H]1CCN(O)C1=O` came in with a parasite growth of 97.4 ± 22%.
With `Nc1c(S(=O)(=O)O)cc(Nc2cccc3ccccc23)c2c1C(=O)c1ccccc1C2=O` the figure was 172 ± 11%; with `NCCCCCc1c[nH]cn1` [Impentamine dihydrobromide], 132 ± 7.9%.
In the case of `c1ccc2oc(C3=NCCN3)cc2c1` [2-BFI hydrochloride] it was 109 ± 12%; in that of `CCCCCCCC/C=C\CCCCCCCC(=O)NCCO` [Oleylethanolamide], 135 ± 21%; in that of `CC(C)NC[C@H](O)COc1cccc2ccccc12` [(S)-(-)-Propranolol hydrochloride], 81.8 ± 3.3%.
Regarding `COc1ccc2c(c1)c(CC(=O)O)c(C)n2C(=O)c1ccc(Cl)cc1` [Indomethacin], the parasite growth was 150 ± 30%.
`CCOC(=O)[C@]12CC1/C(=N\O)c1ccccc1O2` (some centres undefined): the parasite growth was determined as 83 ± 23%.
With `N[C@H](C(=O)O)[C@H](OCc1ccccc1)C(=O)O` (racemic) the figure was 80.3 ± 61%.
With `N#C/C(=C\c1ccc(O)c(O)c1)C(=O)NCCCCc1ccccc1` the figure was 155 ± 18%; with `CC(C)NCC(O)c1ccc(NS(C)(=O)=O)cc1` (centres undefined) [Sotalol hydrochloride], 108 ± 6.9%.
`O=c1[nH]ccc2c(S(=O)(=O)N3CCCNCC3)cccc12` [HA 1100 hydrochloride] yielded a parasite growth of 122 ± 10%.
As to `Cc1ccc2c(c1)C(=O)C1(O)CCN(c3ccccc3)C1=N2` (racemic) [(±)-Blebbistatin], the parasite growth stood at 161 ± 15%.
On to `O=C(/C=C/c1ccc(O)c(O)c1)OCCc1ccccc1` [Caffeic acid phenethyl ester], for which the parasite growth came to 105 ± 73%.
On to `CS(=O)(=O)c1ccc(-c2cc(Br)sc2-c2ccc(F)cc2)cc1`, for which the parasite growth was 47.5 ± 14%.
In the case of `COc1cc2c(Nc3ccc(NC(=O)c4ccccc4)cc3)ncnc2cc1OCCCN1CCOCC1` it was 17.4 ± 8.7%; in that of `Nc1ncnc2nc(-c3ccc(N4CCOCC4)nc3)cc(-c3cccc(Br)c3)c12` [ABT 702 dihydrochloride], 100 ± 9.5%; in that of `c1ccc2cc(C3=NCCN3)ncc2c1` [BU 226 hydrochloride], 126 ± 3.6%.
The compound `CC[C@H](NC(=O)c1c(C)c(-c2ccccc2)nc2ccccc12)c1ccccc1` had a parasite growth of 98.6 ± 3.1%.
In the case of `Cn1cc(C(=O)OCC2CCN(CCNS(C)(=O)=O)CC2)c2ccccc21` it was 123 ± 3.8%; in that of `CC[C@H](CO)Nc1nc(Nc2cccc(-c3ccccn3)c2)c2ncn(C(C)C)c2n1` [(R)-DRF053 dihydrochloride], 32.4 ± 16%; in that of `COc1cc(COc2cc(N)c(Cl)cc2C(=O)CCC2CCN(CCNS(C)(=O)=O)CC2)cc(OC)c1`, 28.1 ± 16%.
`O=c1cc(-c2cccc3c2Sc2ccccc2S3)oc(N2CCOCC2)c1` registered a parasite growth of 112 ± 15%.
With `C[N+]1(C)CCC(OC(=O)C(c2ccccc2)c2ccccc2)CC1`, the parasite growth stood at 86.5 ± 39%.
With `CO[C@@H]1[C@H](O)[C@@H](CO)O[C@H]1n1cnc2c(NC3CCCCC3)ncnc21` the figure was 103 ± 24%; with `CC(=O)Nc1ccc(O)cc1` [Acetaminophen], 105 ± 2.7%; with `Cc1cc(C)c(S(=O)(=O)Nc2ccccc2C(F)(F)F)c(C)c1`, 145 ± 10%.
`CN(CCCN1c2ccccc2CCc2ccccc21)CC(=O)c1ccc(Cl)cc1` [Lofepramine]: the parasite growth amounted to 185.3 ± 1.1%.
For the compound `CCCCCCCCCCC[C@@H](C[C@@H]1OC(=O)[C@H]1CCCCCC)OC(=O)[C@H](CC(C)C)NC=O` [Orlistat], the parasite growth is below 0%.
For `OC(CCCN1CCN(c2ncc(F)cn2)CC1)c1ccc(F)cc1` (centres undefined), the parasite growth worked out at 64.6 ± 30%.
With `N#Cc1cc2nc(O)c(O)nc2cc1[N+](=O)[O-]` [CNQX disodium salt] the figure was 133 ± 37%; with `CCOC(=O)C1=C[C@]2(CC)CCCN3CCc4c(n1c1ccccc41)[C@@H]32` [Vinpocetine], 121 ± 10%; with `N=C(N)NC(=N)Nc1ccccc1` [1-Phenylbiguanide hydrochloride], 91.9 ± 21%.
Compound `CCCCc1nc2ccn(Cc3cccs3)c(=O)c2n1Cc1ccc(-c2ccccc2-c2nn[nH]n2)cc1` registered a parasite growth of 104 ± 12%.
With `CCCCCCCCCCCCCCCC(=O)NCCO` [Palmitoylethanolamide] the figure was 64.8 ± 16%; with `c1cc(CN2CCCCC2)cc(OCCCNc2nc3ccccc3s2)c1` [Zolantidine dimaleate], 112 ± 4.6%; with `Nc1nc(NCCc2ccc(O)cc2)nc2nc(-c3ccco3)nn12`, 11.2 ± 10%.
